Data: PubChem BioAssay (NCI)
Compounds without any hit were thinned out: in the full panel of roughly 83,000, 20% have a hit.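 Cells were grown in 96-well plates and exposed to the test compound at a single concentration for 48 hours; results are reported as percent growth, with values below 10 considered active.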 Calls of active or inactive are those of the source.

What was measured:
Assay in all cases: NCI-60 one-dose screen, 48 h (100 = growth as untreated, 0 = no growth, -100 = all killed)
Conditions in all cases: 10 µM unless noted
SN12C renal = test system: SN12C renal
UO-31 renal = test system: UO-31 renal
TK-10 renal = test system: TK-10 renal
ACHN renal = test system: ACHN renal
CAKI-1 renal = test system: CAKI-1 renal
A498 renal = test system: A498 renal
CCRF-CEM leukemia = test system: CCRF-CEM leukemia
MOLT-4 leukemia = test system: MOLT-4 leukemia

Measured: growth

O=C(CN1CCOCC1)Nc1ccc(Cn2nnc3c2C(=O)c2nnn(Cc4ccc(NC(=O)CN5CCOCC5)cc4)c2C3=O)cc1
active: SN12C renal -32.1% | A498 renal -39.8% | CCRF-CEM leukemia -21.4% | MOLT-4 leukemia -41.8%
inactive: UO-31 renal 85.3% | TK-10 renal 79.7% | ACHN renal 58.7% | CAKI-1 renal 72.9%

O=c1c2cccc3c(Nc4c(F)cccc4F)ccc(c32)c2nc3ccccc3n12
inactive: SN12C renal 93.8% | UO-31 renal 50.6% | ACHN renal 88% | CAKI-1 renal 62% | A498 renal 109% | CCRF-CEM leukemia 72.5% | MOLT-4 leukemia 74.1%

O=C(CCCCN1CCOCC1)Nc1ccc(Cn2nnc3c2C(=O)c2nnn(Cc4ccc(NC(=O)CCCCN5CCOCC5)cc4)c2C3=O)cc1
active: SN12C renal -46.6% | ACHN renal -4.59% | CAKI-1 renal 7.17% | A498 renal -91.1% | CCRF-CEM leukemia -1.29% | MOLT-4 leukemia -37.3%
inactive: UO-31 renal 10.5% | TK-10 renal 13.6%

COc1ccccc1-c1ccc2c(N)c(C(=O)c3ccc4c(c3)OCO4)sc2n1
inactive: SN12C renal 64.2% | UO-31 renal 78.5% | ACHN renal 88.6% | CAKI-1 renal 70.2% | A498 renal 60.1% | CCRF-CEM leukemia 60.2% | MOLT-4 leukemia 36.6%

COc1ccc(C(=O)c2sc3nc4c(c(C(F)(F)F)c3c2N)CN(C(C)=O)CC4)cc1OC
inactive: SN12C renal 93.7% | UO-31 renal 46.3% | TK-10 renal 86% | ACHN renal 79.1% | CAKI-1 renal 80% | A498 renal 58.1% | CCRF-CEM leukemia 82.6% | MOLT-4 leukemia 79.2%

O=C(CCCN1CCOCC1)Nc1ccc(Cn2nnc3c2C(=O)c2nnn(Cc4ccc(NC(=O)CCCN5CCOCC5)cc4)c2C3=O)cc1
active: SN12C renal -40.7% | CCRF-CEM leukemia -3.08% | MOLT-4 leukemia -21.5%
inactive: UO-31 renal 103% | ACHN renal 97.9% | CAKI-1 renal 88.6% | A498 renal 102%

O=C1Nc2ccccc2C12CC(c1ccc(Cl)cc1)=NN2 (stereo not drawn)
inactive: SN12C renal 88.8% | UO-31 renal 69.2% | ACHN renal 91% | CAKI-1 renal 74.6% | A498 renal 99.6% | CCRF-CEM leukemia 88.3% | MOLT-4 leukemia 83.8%

O=c1c2cccc3c(NC4CCCCC4)ccc(c32)c2nc3ccccc3n12
inactive: SN12C renal 87% | UO-31 renal 41.4% | TK-10 renal 77.4% | ACHN renal 72.9% | CAKI-1 renal 47.2% | A498 renal 99.1% | CCRF-CEM leukemia 65.4% | MOLT-4 leukemia 49.8%

COc1ccc2nc3cc(Cl)ccc3c(N3CCN(c4ccnc(N5CCOCC5)n4)CC3)c2c1
inactive: SN12C renal 32.3% | TK-10 renal 63.7% | ACHN renal 27.4% | CAKI-1 renal 59.7% | A498 renal 60.6%
active: CCRF-CEM leukemia -18.4%

O=C1CC(c2nc3ccccc3[nH]2)CN1C1CCCCC1 (stereo not drawn)
inactive: SN12C renal 108% | UO-31 renal 78.4% | TK-10 renal 99.6% | ACHN renal 106% | CAKI-1 renal 94.2% | A498 renal 79.7% | CCRF-CEM leukemia 111% | MOLT-4 leukemia 102%

Cc1ccc(S(=O)(=O)n2cc(-c3csc(-c4cn(C)c5ncccc45)n3)c3ccccc32)cc1
inactive: SN12C renal 77.6% | UO-31 renal 57.3% | TK-10 renal 91.3% | ACHN renal 53% | CAKI-1 renal 48.1% | A498 renal 52.2% | CCRF-CEM leukemia 37.4% | MOLT-4 leukemia 49.3%

O=C1Nc2ccccc2C12CC(c1ccccc1)=NN2 (stereo not drawn)
inactive: SN12C renal 68.6% | UO-31 renal 57.6% | ACHN renal 59.3% | CAKI-1 renal 22.8% | A498 renal 63.7% | CCRF-CEM leukemia 49.2% | MOLT-4 leukemia 38.7%

CC1=C(NCCN2CCCC2)C(=O)c2c(OCc3ccc(C(F)(F)F)cc3)cccc2C1=O
active: CCRF-CEM leukemia 1.19%
inactive: SN12C renal 86.1% | UO-31 renal 62.1% | TK-10 renal 91.8% | ACHN renal 92.6% | CAKI-1 renal 59.9% | MOLT-4 leukemia 12.2%

CC1=C(NCCN2CCCC2)C(=O)c2c(OCc3cccc(Cl)c3)cccc2C1=O
inactive: SN12C renal 75.2% | UO-31 renal 52.7% | TK-10 renal 74.1% | ACHN renal 89.1% | CAKI-1 renal 53.7% | A498 renal 47.4% | CCRF-CEM leukemia 54.9% | MOLT-4 leukemia 51.5%

CCCCNc1ccc2c3c1cccc3c(=O)n1c3ccccc3nc21
inactive: SN12C renal 90.9% | TK-10 renal 70.2% | ACHN renal 81.8% | CAKI-1 renal 43.2% | A498 renal 96.1% | CCRF-CEM leukemia 75% | MOLT-4 leukemia 69.4%

O=C1CC(c2nc3ccccc3s2)CN1C1CCCCC1 (stereo not drawn)
inactive: SN12C renal 93.5% | UO-31 renal 70.5% | TK-10 renal 121% | ACHN renal 98.5% | CAKI-1 renal 89.1% | A498 renal 73.2% | CCRF-CEM leukemia 100% | MOLT-4 leukemia 90.9%

COc1ccc(/C=C2\N=C3Sc4cc(Cl)ccc4C(=O)N3C2=O)cc1
inactive: SN12C renal 96.3% | UO-31 renal 65% | TK-10 renal 107% | ACHN renal 92.1% | A498 renal 108% | CCRF-CEM leukemia 93.4% | MOLT-4 leukemia 93.6%

COc1ccc(-c2cnoc2-c2cc(OC)c3c(c2)OCCO3)cc1
active: SN12C renal 9.42% | A498 renal -8.01% | CCRF-CEM leukemia -7.11% | MOLT-4 leukemia 6.08%
inactive: UO-31 renal 39.6% | TK-10 renal 71.8% | ACHN renal 21.1% | CAKI-1 renal 33.5%

Cc1sc2nc3[nH]/c(=C\c4ccc(Cl)cc4)c(=O)n3c(=O)c2c1C
inactive: SN12C renal 98.1% | UO-31 renal 103% | TK-10 renal 102% | ACHN renal 101% | CAKI-1 renal 105% | A498 renal 99.5% | CCRF-CEM leukemia 90.2% | MOLT-4 leukemia 94.1%

Cc1cc(OCc2ccc(C(F)(F)F)cc2)c2c(c1)C(=O)C=C(NCCN1CCCC1)C2=O
inactive: SN12C renal 79.4% | UO-31 renal 53.8% | TK-10 renal 82.7% | ACHN renal 72.5% | CAKI-1 renal 53.1% | A498 renal 67.8% | CCRF-CEM leukemia 13% | MOLT-4 leukemia 16.4%

CCN(CC)CCCC(C)N/C(=C1\C(=O)NC(=O)\C1=C(/NC(C)CCCN(CC)CC)c1cccc(OC)c1)c1cccc(OC)c1 (stereo not drawn)
active: SN12C renal 9.96% | UO-31 renal -83.8% | TK-10 renal -23.4% | ACHN renal -29% | CCRF-CEM leukemia -28.1% | MOLT-4 leukemia -10.5%
inactive: CAKI-1 renal 61.4% | A498 renal 60.2%
